Experimental data taken from PubChem BioAssay (NCATS).
Results filed as inconclusive are left out. Activity calls are given as the source filed them. Calls come from the whole dose curve; as a rule, active = well fitted curve in the direction sought with a large enough effect; inconclusive = small, poorly fitted or top-dose-only effect, or another doubt; inactive = no such curve, though single readings can be large; an effect the other way counts as inactive or inconclusive.

How the values were obtained:
[1] = tested on: Zika virus NS2B-NS3 protease (linked construct); assay: Primary screen NINDS Rhodamine qHTS for Zika virus inhibitors (AID 1347160); details: purified NS2B-NS3 protease, Rhodamine110 substrate fluorescence; series mostly up to 57.1 µM; note: nearly all actives have a fitted effect of over 55% in size; for activity change, negative = inhibition: % is set by controls: 0 for no effect and ±100 for the full control effect
Procedure, shortened: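 Single-chain NS2B-NS3 protease, 25 nM, pH 8.0; compounds preincubated 15 min. Activity: Rhodamine110 release from 1.5 microM substrate over 15 min, room temperature, data fitted to 4-parameter Hill.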

[2] = target: Calcium and integrin-binding protein 1 (Homo sapiens) (UniProt Q99828); assay: Primary qHTS for Identification of Calcium Integrin Binding Protein 1 (CIB1) Competitor (AID 1508620); details: CIB1-GST / FITC-alphaIIb peptide fluorescence polarization; series mostly up to 114 µM;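 note: GST tagged CIB1 binding a fluorescein labelled alphaIIb integrin peptide tracer; top concentration of the series differs between compounds; % is set by controls: 0 for no effect and ±100 for the full control effect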
Calcium and integrin-binding protein 1 (Homo sapiens), sequence (Q99828 whole entry, looked up): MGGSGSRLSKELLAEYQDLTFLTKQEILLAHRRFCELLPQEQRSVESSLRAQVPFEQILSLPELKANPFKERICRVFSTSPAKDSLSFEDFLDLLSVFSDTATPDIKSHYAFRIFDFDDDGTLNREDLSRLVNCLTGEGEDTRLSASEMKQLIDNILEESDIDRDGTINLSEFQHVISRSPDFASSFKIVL
Procedure, shortened: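 Fluorescence polarization competition: CIB1-GST (1 uM final) preincubated with compound 15 min at room temperature, then FITC-labeled alphaIIb peptide (100 nM final) added for another 15 min. Polarization read at Ex 480/Em 540.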

[3] = Primary qHTS for inhibitors of nuclear receptor binding SET domain protein 2 (NSD2) in an isogenic RCH-ACV NSD2 p.E1099K mutant (9B) (AID 1645876); details: RCH-ACV (leukaemia line) NSD2 E1099K (9B) viability, CellTiter-Glo, 72 h; series mostly up to 44.9 µM; note: nearly all actives have a fitted effect of over 70% in size; note: potency is the fitted concentration of half-maximal effect
[4] = target: Glutathione peroxidase 1 (Homo sapiens) (UniProt P07203); assay: Primary qHTS Assay for Inhibitors of Recombinant Selenoprotein Glutathione Peroxidase 1 (GPX1) (AID 1845191); details: recombinant GPX1, GR-coupled NADPH fluorescence, 15 min; series mostly up to 48.8 µM; note: nearly all actives have a fitted effect of over 65% in size; for activity, negative = inhibition: % is set by controls: 0 for no effect and ±100 for the full control effect
Glutathione peroxidase 1 (Homo sapiens), sequence (P07203 whole entry, looked up): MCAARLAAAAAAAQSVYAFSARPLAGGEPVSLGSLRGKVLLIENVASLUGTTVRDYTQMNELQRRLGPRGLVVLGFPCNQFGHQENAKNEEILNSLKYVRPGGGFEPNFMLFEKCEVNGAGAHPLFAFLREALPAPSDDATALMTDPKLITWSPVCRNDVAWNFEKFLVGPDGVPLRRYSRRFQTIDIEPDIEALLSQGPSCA
Procedure, shortened: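 GPX1 10 nM, GR 100 nM, GSH 1 mM, NADPH 0.5 mM, CHP 0.5 mM (final). 30-min cpd preincubation, RT. Ex340/Em450 read t=0, t=15 min.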

[5] = target: Phospholipid hydroperoxide glutathione peroxidase GPX4 (Homo sapiens) (UniProt P36969); assay: Primary qHTS Assay for Inhibitors of Recombinant Selenoprotein Glutathione Peroxidase 4 (GPX4) (AID 1845192); details: recombinant GPX4, GR-coupled NADPH fluorescence, 15 min; series mostly up to 50 µM; note: nearly all actives have a fitted effect of over 65% in size; for activity change, negative = inhibition: % is set by controls: 0 for no effect and ±100 for the full control effect
Phospholipid hydroperoxide glutathione peroxidase GPX4 (Homo sapiens), sequence (P36969 whole entry, looked up): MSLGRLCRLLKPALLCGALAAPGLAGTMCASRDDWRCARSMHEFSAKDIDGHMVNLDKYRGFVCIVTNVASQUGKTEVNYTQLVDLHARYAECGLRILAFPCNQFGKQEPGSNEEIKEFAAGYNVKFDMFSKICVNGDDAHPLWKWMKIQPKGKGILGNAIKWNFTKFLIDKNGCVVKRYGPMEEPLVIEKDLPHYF
Procedure, shortened: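 qHTS, GR-coupled: GPX4 200 nM + cpd 30 min RT → GSH 1 mM, NADPH 0.5 mM, GR 100 nM → CHP 0.5 mM start; fluor 340/450 at t0 and t15 min; no-enzyme wells as control.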

[6] = target: Luciferin 4-monooxygenase (Photinus pyralis) (UniProt P08659); assay: Primary firefly luciferase (FLuc) qHTS assay for identification of artifact compounds. (AID 1845220); details: purified firefly luciferase, luminescence, 5 min; series mostly up to 54.1 µM; note: nearly all actives have a fitted effect of over 60% in size;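 for activity change, negative = inhibition: plate controls were DMSO vehicle for no effect and no enzyme for full effect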
Procedure, shortened: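 qHTS, 15 min compound preincubation with substrate (10 uM luciferin, 10 uM ATP) at RT, then 10 nM FLuc; 5 min; luminescence; % inhibition vs no-enzyme/DMSO controls, 4-parameter Hill fit.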

[7] = Primary fluorescence-based thiol-reactive (MSTI) qHTS assay for identification of artifact compounds. (AID 1845221); details: MSTI thiol-reactivity probe, 1 h; series mostly up to 53.8 µM; note: nearly all actives have a fitted effect of over 65% in size; note: potency is the fitted concentration of half-maximal effect;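 for activity change, negative = thiol reactive: thiol-reactive compounds lower the probe fluorescence signal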
Procedure, shortened: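 Thiol-reactive compounds detected by quenching of 4 uM MSTI fluorescence (525/598 nm) after 1 h room-temperature dark incubation in PBS pH 7.4, 2% DMSO. qHTS titration; percent inhibition Hill-fitted against Acetyl-MSTI/MSTI controls.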

[8] = tested on: Nanoluciferase (engineered Oplophorus gracilirostris luciferase); assay: Primary Nanoluciferase (NLuc) qHTS assay for identification of artifact compounds. (AID 1845222); details: NLuc-conditioned medium, Nano-Glo luminescence, 5 min; series mostly up to 54.1 µM
Procedure, shortened: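 Luminescence read-out of secreted NLuc in S16 cell conditioned medium (1:55); compounds tested with 15 min RT preincubation, then Nano-Glo substrate 1:100, 5 min. % inhibition vs no-enzyme and DMSO controls, 4-parameter Hill fit.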

CRL-7250 = normal cell line; assay: Cytotoxic Profiling of Annotated Libraries Using Quantitative High-Throughput Screening (AID 1296008); details: Five cell lines viability, CellTiter-Glo ATP luminescence, 48-72 h; max response: stronger effect = lower value; note: nearly all actives have a fitted effect of over 60% in size; note: potency is the fitted concentration of half-maximal effect
Procedure, shortened: (§1)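 Compounds were pin-transferred onto cells and incubated 48 or 72 hr at 37 degree Celsius, 95% humidity. CellTiter-Glo was added, plates sat 10 min at room temperature, then ATP-coupled luminescence was imaged as the viability read-out.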

HEK293 = assay: as above; details: Five cell lines viability, CellTiter-Glo ATP luminescence, 48-72 h; max response: stronger effect = lower value
Procedure, shortened: as §1

HaCat = assay: as above; details: Five cell lines viability, CellTiter-Glo ATP luminescence, 48-72 h; max response: stronger effect = lower value
Procedure, shortened: as §1

KB-3-1 = assay: as above; details: Five cell lines viability, CellTiter-Glo ATP luminescence, 48-72 h; max response: stronger effect = lower value
Procedure, shortened: as §1

C33A = assay: Primary qHTS to identify gynecologic anti-cancer compounds using libraries of approved drugs and bioactive compounds (AID 1345084); details: Gynecologic cancer cell panel viability, ATPlite luminescence, 48 h; series mostly up to 57.5 µM; note: nearly all actives have a fitted effect of over 55% in size; note: potency is the fitted concentration of half-maximal effect
Procedure, shortened: (§2)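 Five-point cytotoxicity, 48 h drug exposure at 37 C, 5% CO2, on cells seeded 16 h beforehand. ATP content read by ATPlite luminescence.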

Es-2 = assay: as above; details: Gynecologic cancer cell panel viability, ATPlite luminescence, 48 h; series mostly up to 57.5 µM
Procedure, shortened: as §2

Hek293T = assay: as above; details: Gynecologic cancer cell panel viability, ATPlite luminescence, 48 h, control line for the selectivity index; series mostly up to 57.5 µM
Procedure, shortened: as §2

OV90 = assay: as above; details: Gynecologic cancer cell panel viability, ATPlite luminescence, 48 h; series mostly up to 57.5 µM
Procedure, shortened: as §2

PA-1 = assay: as above; details: Gynecologic cancer cell panel viability, ATPlite luminescence, 48 h; series mostly up to 57.5 µM
Procedure, shortened: as §2

Tov-21-G = assay: as above; details: Gynecologic cancer cell panel viability, ATPlite luminescence, 48 h; series mostly up to 57.5 µM
Procedure, shortened: as §2

Tov112D = assay: as above; details: Gynecologic cancer cell panel viability, ATPlite luminescence, 48 h; series mostly up to 57.5 µM
Procedure, shortened: as §2

CASKI = assay: as above; details: Gynecologic cancer cell panel viability, ATPlite luminescence, 48 h; series mostly up to 57.5 µM
Procedure, shortened: as §2

CC(=O)OC[C@]12C[C@H](OC(=O)CC(C)C)C(C)=C[C@H]1O[C@@H]1[C@H](O)C[C@@]2(C)[C@]12CO2
inactive: Potency [1] | Potency [2] | Potency [4] | Potency [5] | outcome [6] inactive [at 25.7 µM] | Potency [7] | Potency [8]
active: Potency [3] 632 nM | Potency (CRL-7250) 3170 nM | Potency (HEK293) 563 nM | Potency (HaCat) 6320 nM | Potency (KB-3-1) 709 nM | Potency (C33A) 2820 nM | Potency (Es-2) 3980 nM | Potency (Hek293T) 1000 nM | Potency (OV90) 4470 nM | Potency (PA-1) 1000 nM | Potency (Tov-21-G) 4470 nM | Potency (Tov112D) 2240 nM

COC1CC(O[C@H]2CC[C@]3(C)C4CC[C@]5(C)[C@@H](C6=CC(=O)OC6)[C@@H](OC(C)=O)C[C@]5(O)C4CC[C@@H]3C2)OC(C)C1O[C@@H]1O[C@H](CO)[C@@H](O)[C@H](O)[C@H]1O (stereo partly specified)
inactive: Potency [2] | Potency [4] | Potency [5] | Potency [8]
active: Potency [3] 383 nM | Potency [7] 6300 nM | Potency (CRL-7250) 385 nM | Potency (HEK293) 485 nM | Potency (HaCat) 1720 nM | Potency (KB-3-1) 862 nM | Potency (C33A) 631 nM | Potency (CASKI) 3160 nM | Potency (Es-2) 794 nM | Potency (Hek293T) 1410 nM | Potency (OV90) 3160 nM | Potency (PA-1) 1120 nM | Potency (Tov-21-G) 562 nM | Potency (Tov112D) 355 nM

C[C@@H]1C[C@@H](O)[C@]2(O)O[C@@H]3C[C@@]4(C=O)C(CC[C@@H]5C4CC[C@]4(C)[C@@](O)(C6=CC(=O)OC6)CC[C@]54O)C[C@H]3OC2O1 (stereo partly specified)
active: Potency [3] 709 nM | Potency [7] 9220 nM | Potency (CRL-7250) 796 nM | Potency (HEK293) 1120 nM | Potency (HaCat) 5020 nM | Potency (KB-3-1) 2240 nM | Potency (C33A) 2820 nM | Potency (Es-2) 3550 nM | Potency (Hek293T) 3160 nM | Potency (Tov-21-G) 1780 nM | Potency (Tov112D) 891 nM
inactive: Potency [1] | Potency [2] | Potency [4] | outcome [6] inactive [at 25.7 µM] | Potency [8]

c1cncc(OC[C@@H]2CCN2)c1
inactive: Potency [1] | Potency [2] | Potency [3] | Potency [4] | Potency [5] | outcome [6] | Potency [7] | Potency [8] | max response (CRL-7250) 0.617% | max response (HEK293) 1.76% | max response (HaCat) 0.624% | max response (KB-3-1) -3.57% | Potency (C33A) | Potency (CASKI) | Potency (Es-2) | Potency (Hek293T) | Potency (OV90) | Potency (PA-1) | Potency (Tov-21-G) | Potency (Tov112D)

CC(=O)O[C@@H]1[C@@H](O)[C@H]2O[C@@H]3C=C(C)[C@@H](O)C[C@]3(CO)[C@]1(C)[C@]21CO1
active: Potency [3] 450 nM | Potency (CRL-7250) 1010 nM | Potency (HEK293) 321 nM | Potency (HaCat) 3600 nM | Potency (KB-3-1) 805 nM | Potency (C33A) 3550 nM | Potency (CASKI) 3980 nM | Potency (Es-2) 2000 nM | Potency (OV90) 1410 nM | Potency (Tov-21-G) 4470 nM
inactive: Potency [1] | Potency [2] | Potency [4] | outcome [6] | Potency [7] | Potency [8]

CC1CCCC(=O)CCC/C=C/c2cc(O)cc(O)c2C(=O)O1 (stereo unspecified)
active: Potency [7] 14700 nM
inactive: Potency [1] | Potency [2] | Potency [3] | Potency [5] | outcome [6] | Potency [8] | max response (CRL-7250) 3.12% | max response (HEK293) -3.13% | max response (HaCat) 2.86% | outcome (KB-3-1) | Potency (C33A) | Potency (CASKI) | Potency (Es-2) | Potency (Hek293T) | Potency (OV90) | Potency (Tov-21-G) | Potency (Tov112D)

C[N@@+]1(CC2CC2)CC[C@]23c4c5ccc(O)c4O[C@H]2C(=O)CC[C@@]3(O)[C@H]1C5
inactive: Potency [1] | Potency [2] | Potency [3] | Potency [5] | Potency [7] | Potency [8] | max response (CRL-7250) 2.78% | max response (HEK293) 0.678% | max response (HaCat) -19.5% | outcome (KB-3-1) | Potency (C33A) | Potency (CASKI) | Potency (Es-2) | Potency (Hek293T) | Potency (OV90) | Potency (PA-1) | Potency (Tov-21-G) | Potency (Tov112D)

CC(=O)OC[C@]12C[C@H](OC(=O)CC(C)C)C(C)=C[C@H]1O[C@@H]1[C@H](O)[C@@H](O)[C@@]2(C)[C@]12CO2
active: Potency [3] 25.2 nM | Potency (CRL-7250) 142 nM | Potency (HEK293) 25.2 nM | Potency (HaCat) 252 nM | Potency (KB-3-1) 39.9 nM | Potency (CASKI) 224 nM | Potency (Es-2) 178 nM | Potency (Hek293T) 79.4 nM | Potency (Tov-21-G) 355 nM | Potency (Tov112D) 316 nM
inactive: Potency [1] | Potency [2] | Potency [4] | Potency [5] | outcome [6] | Potency [7] | Potency [8]

CC[C@H](C)[C@H](NC(=O)[C@H]1CCCCN1C)C(=O)N(COC(=O)CC(C)C)[C@H](C[C@@H](OC(C)=O)c1nc(C(=O)N[C@@H](Cc2ccc(O)cc2)C[C@H](C)C(=O)O)cs1)C(C)C
active: Potency [3] 1.1 nM | Potency (CRL-7250) 4.7 nM | Potency (HEK293) 0.4 nM | Potency (KB-3-1) 0.8 nM | Potency (Es-2) 8.3 nM | Potency (Tov-21-G) 5.2 nM | Potency (Tov112D) 4.1 nM
inactive: outcome [1] inactive [at 1.3 µM] | activity change, negative = inhibition [2] 1.44% [at 2.24 µM] | activity, negative = inhibition [4] -5.19% [at 1.09 µM] | activity change, negative = inhibition [5] -13.5% [at 1.09 µM] | activity change, negative = thiol reactive [7] 28.3% [at 1.02 µM] | activity, negative = inhibition [8] 2.85% [at 1.03 µM] | max response (HaCat) -10.6%
